Data on 33 molecules can be found in PubChem BioAssay AID1345085 (National Center for Advancing Translational Sciences (NCATS), 2018).

Each structure is given as a SMILES string. Records with an inconclusive call do not appear. Active and inactive are the calls of the source. Calls follow the shape of the dose curve; as a rule, active = well fitted cell-killing curve with a large enough effect; inconclusive = small, poorly fitted or top-dose-only effect, or effect the other way; inactive = no such curve, though single readings can be large or run the other way.
% is scaled to controls: 0 for no effect and ±100 for the full control effect; potency is read from the fitted curve at half-maximal effect.

For the experiment, the system named is C33A. Briefly: Confirmatory qHTS for gynecologic anti-cancer compounds from libraries of approved drugs and bioactive compounds. Also: nearly all actives have a fitted effect of over 55% in size. The following applies: gynecologic cancer cell panel viability, ATPlite luminescence, 48 h; series mostly up to 57.6 µM. An outline of the steps: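 IC50 values derive from an ATPlite ATP-content luminescence assay following 48 h treatment at 37 C. Each compound ran as an 11-concentration, threefold series (57.5 uM to 0.977 nM); HEK 293T served as control line for selectivity index.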
On the technique in general: qHTS replaces the single test concentration by a dilution series.
As to `COc1cc(F)c(F)c(Nc2ccc(I)cc2F)c1NS(=O)(=O)C1(CC(O)CO)CC1` (stereo not drawn), the Potency entry was “inactive”.
In the case of `COc1cc(C(=O)N2CCC(N3CCN(C)CC3)CC2)ccc1Nc1ncc2c(n1)N(C)c1ccccc1C(=O)N2C`, the Potency entry is “inactive”.
Regarding `NS(=O)(=O)OC[C@@H]1C[C@@H](n2ccc3c(N[C@H]4CCc5ccccc54)ncnc32)C[C@@H]1O`, the Potency was 4.85 µM (active).
On to `COc1cc2c(Nc3ccc(NC(=O)c4ccccc4)cc3)ncnc2cc1OCCCN1CCOCC1`, for which the Potency was 27.3 µM (active).
`CN(C)CC/C=C1\c2ccccc2COc2ccccc21`: the Potency entry was “inactive”.
With `COc1ccccc1N1CCN(CC(O)COc2cccc3ccccc23)CC1` (stereo not drawn), the Potency result is “inactive”.
Turning to `Cn1c(=O)c(-c2c(Cl)cccc2Cl)cc2cnc(Nc3cccc(C(=O)O)c3)nc21`, the Potency was 5.44 µM (active).
As to `COc1ccc(OC)c(-c2nnc3ccc(-c4ccc(OC)c(O[C@@H]5CCOC5)c4)nn23)c1`, the Potency entry was “inactive”.
Take `OCCNC1CCCc2c1[nH]c1ccc(-c3ccccc3)cc21` (stereo not drawn): the Potency was 17.2 µM (active).
Take `CN(C)c1ccc(-c2nc3ncc(Cl)c(N4CCN(CC(=O)Nc5nccs5)CC4)c3[nH]2)cc1`: the Potency result is “inactive”.
Regarding `CCN1C[C@H](C)n2c(c(O)c3c(=O)n(Cc4ccc(F)c(Cl)c4)nc(C(=O)NC)c32)C1=O`, the Potency entry is “inactive”.
For `COCCOc1nc(-c2ccc(Cl)c(Cl)c2)n(-c2ccc(NC(=O)CCl)cc2)n1`, the Potency was 4.32 µM (active).
On to `O=C(O)c1ccc(Nc2ncc3c(n2)-c2ccc(Cl)cc2C(c2c(F)cccc2F)=NC3)cc1`, for which the Potency result was “inactive”.
For the molecule `COc1cc(Nc2c(C#N)cnc3cc(OCCCN4CCN(C)CC4)c(OC)cc23)c(Cl)cc1Cl`, the Potency was 27.3 µM (active).
On the same count and under the same terms, to `OC[C@H]1O[C@@H](n2cnc3c(=S)nc[nH]c32)[C@H](O)[C@@H]1O` belongs 10.9 µM (active); to `COc1cccc2c1C(=O)c1c(O)c3c(c(O)c1C2=O)C[C@@](O)(C(=O)CO)C[C@@H]3O[C@H]1C[C@H](N)[C@H](O)[C@H](C)O1`, 1.22 µM (active).
The same measure, in the same setting: the same measure for `CCc1nc(C(N)=O)c(Nc2ccc(N3CCC(N4CCN(C)CC4)CC3)c(OC)c2)nc1NC1CCOCC1`: “inactive”; for `O=C(NCC(O)CO)c1ccncc1Nc1ccc(I)cc1F` (stereo not drawn): “inactive”.
Regarding `CN1C2CCC1CC(OC(=O)[C@H](CO)c1ccccc1)C2` (stereo partly drawn), the Potency entry is “inactive”.
Regarding `CN(Cc1cnc2nc(N)nc(N)c2n1)c1ccc(C(=O)N[C@@H](CCC(=O)O)C(=O)O)cc1`, the Potency entry is “inactive”.
In the case of `COc1cc(N2CCC(N3CCN(C)CC3)CC2)ccc1Nc1ncc(Cl)c(Nc2ccccc2S(=O)(=O)C(C)C)n1`, the Potency was 27.3 µM (active).
Turning to `Cc1cnc(Nc2cccc(CN3CCOCC3)c2)nc1Nc1cccc(S(=O)(=O)NC(C)(C)C)c1`, the Potency was 24.3 µM (active).
Take `CCC1C(=O)N(C)c2cnc(Nc3ccc(C(=O)NC4CCN(C)CC4)cc3OC)nc2N1C1CCCC1` (stereo not drawn): the Potency was 0.0544 µM (active).
For the molecule `Cc1cc(C2CCCCC2)n(O)c(=O)c1`, the Potency was 7.03 µM (active).
For `CC(=O)OC12COC1CC(O)C1(C)C(=O)C(O)C3=C(C)C(OC(=O)C(O)C(NC(=O)OC(C)(C)C)c4ccccc4)CC(O)(C(OC(=O)c4ccccc4)C21)C3(C)C` (stereo not drawn), the Potency result is “inactive”.
With `CC(=O)NCC(=O)N1C2CCC1c1cc(Nc3ncc(C(F)(F)F)c(NC4CCC4)n3)ccc12` (stereo not drawn), the Potency entry is “inactive”.
`CC[C@H](Nc1ncnc2nc[nH]c12)c1nc2cccc(F)c2c(=O)n1-c1ccccc1`: the activity change, negative = viability loss is -0.528% [at 10.7 µM] (inactive).
With `O=C1NC(=O)C(c2cnc3ccccn23)=C1c1cn2c3c(cccc13)CN(C(=O)N1CCOCC1)CC2`, the Potency result was “inactive”.
As to `Cc1cc(CN2CCN(c3c(Br)cnc4nc(-c5ccc(N6CCN(C)CC6)cc5)[nH]c34)CC2)no1`, the Potency was 24.3 µM (active).
Same read-out and setting: to `CCCCc1oc2ccc(NS(C)(=O)=O)cc2c1C(=O)c1ccc(OCCCN(CCCC)CCCC)cc1` belongs 27.3 µM (active).
With `CC(C)C[C@H](NC(=O)[C@@H](NC(=O)c1cccc(-c2ccccc2)n1)[C@@H](C)O)B(O)O`, the Potency is 0.385 µM (active).
In the case of `CCOc1cc2ncc(C#N)c(Nc3ccc(F)c(Cl)c3)c2cc1NC(=O)/C=C/CN(C)C`, the Potency was 8.63 µM (active).
`Nc1ccccc1NC(=O)c1ccc(CNC(=O)OCc2cccnc2)cc1`: the Potency was 5.44 µM (active).
